Among the data in PubChem BioAssay are composite z-score values, retold here.

For this assay, the target named is Albumin (Bos taurus) (UniProt P02769). The assay can be described thus: compounds binding labelled BSA control protein – biochemical, small-molecule microarray, Alexa647 label, 635/667 nm fluorescence, artefact control for SMM control protein annotation, profiling panel (AID 1118).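 Note: score merges 667 nm emission intensity and signal-to-noise per printed compound spot.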 The settings on record: BSA-A647 binding, fluorescence 635 nm, higher = more signal.
Albumin (Bos taurus), sequence (P02769 whole entry, looked up): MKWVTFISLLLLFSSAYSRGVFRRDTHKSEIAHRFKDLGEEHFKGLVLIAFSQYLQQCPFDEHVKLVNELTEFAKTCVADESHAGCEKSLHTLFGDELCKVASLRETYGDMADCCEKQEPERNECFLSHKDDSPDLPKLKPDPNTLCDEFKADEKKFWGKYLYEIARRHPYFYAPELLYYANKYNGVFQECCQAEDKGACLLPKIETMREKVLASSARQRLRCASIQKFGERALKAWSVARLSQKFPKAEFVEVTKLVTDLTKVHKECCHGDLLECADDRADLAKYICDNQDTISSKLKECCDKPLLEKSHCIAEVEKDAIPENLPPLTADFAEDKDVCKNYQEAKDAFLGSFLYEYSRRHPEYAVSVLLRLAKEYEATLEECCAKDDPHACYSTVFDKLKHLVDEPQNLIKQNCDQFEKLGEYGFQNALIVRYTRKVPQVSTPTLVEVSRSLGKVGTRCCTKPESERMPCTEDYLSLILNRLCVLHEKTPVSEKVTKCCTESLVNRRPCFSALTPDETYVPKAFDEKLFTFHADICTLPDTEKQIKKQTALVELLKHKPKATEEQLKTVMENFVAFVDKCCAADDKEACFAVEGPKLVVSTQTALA
Compound `COC(=O)c1c2oc(c1C(=O)OC)C(=O)N(Cc1ccccc1)Cc1cn(nn1)C[C@H](Cc1ccccc1)NC(=O)N[C@H](CO)CC2` gave a composite z-score of 0.784. Regarding `O=C1O[C@H](c2ccccc2)[C@H](c2ccccc2)N2[C@H]1[C@@H](C(=O)Nc1nc3ccccc3s1)[C@]1(C(=O)Nc3ccc(C#CC4(O)CCCCCC4)cc31)[C@H]2c1ccccc1OCCO`, the composite z-score stood at 0.743. To `O=C1O[C@@H](c2ccccc2)[C@@H](c2ccccc2)N2[C@@H](c3ccccc3OCCO)[C@]3(C(=O)Nc4ccc(C#CCCO)cc43)[C@@H](C(=O)N3CCCCCCC3)[C@H]12` belongs 0.366; to `CC(C)N1CC=CC23O[C@@H]4C=CCOC(=O)[C@@H]4[C@H]2C(=O)N(CCCO)[C@@H]3C1=O` (some centres not stated), 1.05. As for `COc1ccc([Si](C)(C)[C@@H]2[C@@H](CC(=O)N(CCO)Cc3ccccc3)O[C@]3(C(=O)N(Cc4cccc(N5CCOC5=O)c4)c4ccccc43)[C@H]2C)cc1`, the figure is -0.256; as for `COC(=O)[C@@]1(Cc2ccc(F)cc2)[C@H]2c3cc(C(=O)N4CCCC4)n(CCN4CNCC4=O)c3C[C@H]2CN1C(=O)c1ccccc1`, 0.975. In turn, `C=C[C@@H](COC(C)=O)N(C(=O)OC(C)(C)C)S(=O)(=O)c1ccc(Br)cc1` gave a composite z-score of 0.321.

In the case of `CN(C)C(=O)[C@]1(CCS(=O)(=O)c2ccccc2)N=C(c2ccc(OCCCO)cc2)O[C@@H]1c1ccccc1N=[N+]=[N-]`, the composite z-score worked out at 0.963. Regarding `O=C1NC(=O)C2C1C=CC(C(O)c1ccco1)N2Nc1ccccn1` (configuration not stated), the composite z-score is -0.176.

Take `C=CC[C@]1(C(=O)NCCN2CCOCC2)N=C(c2ccc(OCCCO)cc2)O[C@H]1c1ccccc1CN=[N+]=[N-]`: the composite z-score is -0.91. Take `CCOC(=O)C[C@H]1[C@H](OC(=O)c2ccccc2-c2ccccc2)[C@@H](NC(=O)c2ccc(-c3ccccc3)cc2)c2cc(OCCCO)ccc2N1C(=O)c1ccc2ccccc2n1`: the composite z-score amounted to 0.275. `CCCC[C@@H](O)C1=C(COc2ccccc2)C[C@H]2C(=O)N(C)C(=O)[C@H]2[C@H]1CO` gave a composite z-score of -0.261. `COCCOC(=O)N1C(=O)[C@@]2(c3cc(C#Cc4ccc(OC)cc4)ccc31)[C@H](C(=O)Nc1nc3ccccc3s1)[C@H]1C(=O)O[C@H](c3ccccc3)[C@H](c3ccccc3)N1[C@@H]2c1ccc(O)cc1` gave a composite z-score of 0.374. Compound `COC1OC[C@]2(C)[C@H]3C4=C(CN2C(=O)OC(C)(C)C)[C@H](C)C(CO)C(CO)C4CC[C@@H]13` (some centres not stated) registered a composite z-score of 1.1. As for `COCCCNC(=O)[C@]1(CCS(=O)(=O)c2ccccc2)N=C(c2ccc(OCCCO)cc2)O[C@@H]1c1ccccc1N=[N+]=[N-]`, the figure is 1.02; as for `CCCNC(=O)[C@@]1(c2ccc([N+](=O)[O-])cc2)CC(=O)N(C2CCCCC2)[C@@H]1c1ccc(CO)cc1`, 0.0308; as for `[N-]=[N+]=NCc1ccccc1C[C@@]1(C(=O)N2CCOCC2)N=C(c2ccc(OCCCO)cc2)O[C@@H]1c1ccccc1`, 0.851. In the case of `NC(N)=NCCCn1cc(CNC(=O)[C@@H](N)Cc2ccccc2)nn1`, the composite z-score amounted to 0.0958. To `COC(=O)[C@@]1(Cc2ccc(OC)cc2)[C@H]2c3cc(C(=O)N(C)C)n(CCO)c3C[C@H]2CN1C(=O)c1ccccc1` belongs 0.625; to `COCCCNC(=O)[C@@]1(Cc2ccccc2CN=[N+]=[N-])N=C(c2ccc(OCCCO)cc2)O[C@H]1c1ccccc1`, 0.954. As for `C=C[C@@H](OC)[C@H](OC(=O)Nc1ccc(SC)cc1)c1ccc(O)c(F)c1`, the figure is 0.622; as for `CCCCCCCCCCC(O)C1C=CC2C(=O)N(C)C(=O)C2N1Nc1ccc([N+](=O)[O-])cc1[N+](=O)[O-]` (configuration not stated), 0.884; as for `O=C(NCc1ccccc1)[C@@H]1c2ccccc2C(=O)N(Cc2ccccc2C(F)(F)F)[C@H]1c1ccc(CO)cc1`, -0.0228. To `COCCOC(=O)N1C(=O)[C@@]2(c3cc(C#CCCO)ccc31)[C@H](C(=O)Nc1nc3ccccc3s1)[C@H]1C(=O)O[C@H](c3ccccc3)[C@H](c3ccccc3)N1[C@@H]2c1ccccc1OCCO` belongs 0.623.

Take `COCCOC(=O)N1C(=O)[C@@]2(c3cc(C#CCC(C(=O)OC)C(=O)OC)ccc31)[C@H](C(=O)N1CCc3cc(OC)c(OC)cc3C1)[C@H]1C(=O)O[C@H](c3ccccc3)[C@H](c3ccccc3)N1[C@@H]2c1ccc(OCCO)cc1`: the composite z-score is -0.525. To `COc1ccc(CCNC(=O)[C@@]2(Sc3ccc(C)cc3)CC(=O)N(C3Cc4ccccc4C3)[C@@H]2c2ccc(CO)cc2)cc1` belongs 0.575; to `CC1=C([C@H](O)CCc2ccccc2)[C@H](CO)[C@@H]2C(=O)N(C)C(=O)[C@@H]2C1`, 0.361.
